The whole screen tested about 39,000 compounds, of which about 1,500 (3.8%) were called active. This is one part of a sample in which actives are shown more often than they occur.

The test system of this assay is HSkMC (human skeletal muscle cells). Kind of assay: cytotoxicity call (relative viability < 0.9). The note with it: 10 µM.
On to `Cc1noc(C)c1NC(=O)Nc1cccc2c1O[C@H](CN(C)Cc1ccc(C(F)(F)F)cc1)[C@H](C)CN([C@H](C)CO)C2=O`, for which the cytotoxicity call is “inactive”.

For the compound `O=C(CN1CCOCC1)NCC[C@@H]1CC[C@H](NC(=O)Cc2ccccn2)[C@@H](CO)O1`, the cytotoxicity call was “inactive”.

In the case of `CC(C)Cn1cnc2c1c(=O)n(C)c(=O)n2C`, the cytotoxicity call is “inactive”.

With `Cc1noc(C)c1S(=O)(=O)N(C)C[C@@H]1Oc2ccc(NC(=O)Nc3ccccc3)cc2CC(=O)N([C@@H](C)CO)C[C@@H]1C`, the cytotoxicity call was “inactive”.

As to `CCC(=O)Oc1ccc2c(c1)CCC1C2CCC2(C)C1CC(OC(=O)CC)C2OC(=O)CC` (configuration not stated), the cytotoxicity call was “inactive”.

For the compound `CC(=O)N1CCN(C(=O)Cc2ccc(S(C)(=O)=O)cc2)C[C@@H](O)C1`, the cytotoxicity call is “inactive”.

On to `C[C@H](CO)N1C[C@H](C)[C@H](CN(C)C(=O)Nc2cccc3ccccc23)Oc2ccc(NC(=O)Nc3ccccc3)cc2C1=O`, for which the cytotoxicity call is “inactive”.

Take `Cc1ccc(S(=O)(=O)Nc2ccc3c(c2)C(=O)N([C@@H](C)CO)C[C@H](C)[C@@H](CN(C)Cc2ccc(-c4ccccc4)cc2)O3)cc1`: the cytotoxicity call is “inactive”.

Take `COc1ccc(NC(=O)N(C)C[C@H]2Oc3ccc(NC(=O)Nc4ccc(C(F)(F)F)cc4)cc3CC(=O)N([C@H](C)CO)C[C@H]2C)cc1`: the cytotoxicity call is “inactive”.

Consider `CCN(CC)CCN(Cc1ccc(-c2ccc(C(F)(F)F)cc2)cc1)C(=O)Cn1c(SCc2ccc(F)cc2)nc(=O)c2c1CCC2`, for which the cytotoxicity call is “active”.

`CC1(C)CCC(c2ccc(Cl)cc2)=C(CN2CCN(c3ccc(C(=O)NS(=O)(=O)c4ccc(N[C@@H](CCN5CCOCC5)CSc5ccccc5)c(S(=O)(=O)C(F)(F)F)c4)cc3)CC2)C1`: the cytotoxicity call was “active”.

As to `C[C@@H]1CN([C@H](C)CO)S(=O)(=O)c2ccc(-c3cncnc3)cc2O[C@@H]1CN(C)C(=O)C1CCCCC1`, the cytotoxicity call is “inactive”.

Regarding `C=CCN(C(=O)[C@H]1N(CCOCCO)C(=O)[C@H]2[C@H](C(=O)O)[C@@H]3C=C[C@@]21O3)c1ccc(OC)cc1`, the cytotoxicity call is “inactive”.

On to `COC(=O)CCc1c(c/2[nH]c1/C=C/1\N=C(/C=C/3\N=C(/C=C/4\N/C(=C2)[C@]2(C)[C@H](C(=O)OC)C(=CC=C42)C(=O)OC)C(=C3C=C)C)C(=C1CCC(=O)O)C)C`, for which the cytotoxicity call was “active”.

In the case of `Cc1ccc(S(=O)(=O)Nc2ccc3c(c2)C(=O)N([C@H](C)CO)C[C@@H](C)[C@@H](CN(C)C(=O)C2CCCCC2)OCCCC[C@H](C)O3)cc1`, the cytotoxicity call was “inactive”.

In the case of `C[C@H](CO)N1C[C@H](C)[C@@H](CN(C)S(=O)(=O)c2ccc(Cl)cc2)Oc2ccc(NC(=O)Cn3cnnn3)cc2CC1=O`, the cytotoxicity call was “inactive”.

As for `C[C@@H]1CCCCO[C@@H](CN(C)C(=O)Nc2ccc(C(F)(F)F)cc2)[C@H](C)CN([C@H](C)CO)C(=O)c2cc(NC(=O)Cc3ccccc3)ccc2O1`, the cytotoxicity call was “inactive”.

As for `c1nc(N2CCOCC2)nc(N2CCOCC2)n1`, the cytotoxicity call was “inactive”.

Turning to `C[C@@H]1CCCCO[C@@H](CN(C)CC2CCCCC2)[C@@H](C)CN([C@@H](C)CO)C(=O)c2cc(NC(=O)Nc3cccc4ccccc34)ccc2O1`, the cytotoxicity call was “active”.

On to `COc1ccc(S(=O)(=O)Nc2ccc3c(c2)CC(=O)N([C@@H](C)CO)C[C@@H](C)[C@H](CN(C)Cc2ccc(Cl)c(Cl)c2)O3)cc1`, for which the cytotoxicity call is “inactive”.

For the compound `COC(=O)C1=CC(CCCO)=C[C@@H](c2cccs2)N(Cc2cccc(OC(F)(F)F)c2)C=C1C(=O)OC`, the cytotoxicity call was “inactive”.

Turning to `C[C@@H]1CN([C@@H](C)CO)C(=O)c2cc(NC(=O)Nc3ccc(F)cc3)ccc2O[C@@H](C)CCCCO[C@@H]1CN(C)CC1CCCCC1`, the cytotoxicity call is “active”.

On to `C[C@H](CO)N1C[C@H](C)[C@H](CN(C)Cc2cccc(C(F)(F)F)c2)OCc2ccccc2-c2c(n(C)c3ccccc23)C1=O`, for which the cytotoxicity call was “active”.

Turning to `Cc1ccc(S(=O)(=O)N(C)C[C@H]2Oc3ccc(NS(=O)(=O)c4c(C)noc4C)cc3CC(=O)N([C@H](C)CO)C[C@@H]2C)cc1`, the cytotoxicity call is “inactive”.

As for `O=C(Cn1cc(COc2ccc3ccccc3c2)nn1)NS(=O)(=O)c1ccccc1OC(F)(F)F`, the cytotoxicity call is “inactive”.

Take `CC(=O)Nc1nnc2n1CCS2`: the cytotoxicity call is “inactive”.

For the compound `CC(C)(C)C(=O)N1CCNCC1`, the cytotoxicity call was “inactive”.

For `COC(=O)CCn1ccc(=O)[nH]c1=O`, the cytotoxicity call is “inactive”.

Regarding `Cc1ccc(S(=O)(=O)Nc2ccc3c(c2)C(=O)N([C@@H](C)CO)C[C@@H](C)[C@@H](CN(C)C(=O)Nc2cccc4ccccc24)OCCCC[C@H](C)O3)cc1`, the cytotoxicity call is “inactive”.

Turning to `C[C@H](CO)N1C[C@H](C)[C@@H](CN(C)C(=O)C2CCC2)Oc2cc(C#Cc3ccncc3)ccc2S1(=O)=O`, the cytotoxicity call is “inactive”.

Take `C[C@@H]1CN([C@H](C)CO)C(=O)c2cccc(NC(=O)C3CCOCC3)c2O[C@@H]1CN(C)Cc1ccc2c(c1)OCO2`: the cytotoxicity call was “inactive”.

With `C[C@@H]1CN([C@H](C)CO)C(=O)c2cc(NC(=O)Nc3ccc(F)cc3)ccc2O[C@@H](C)CCCCO[C@H]1CN(C)Cc1ccc(Cl)c(Cl)c1`, the cytotoxicity call is “active”.

For the compound `C[C@@H]1CN([C@H](C)CO)S(=O)(=O)c2ccc(C#Cc3ccncc3)cc2O[C@@H]1CN(C)C(=O)C1CCOCC1`, the cytotoxicity call was “inactive”.

`Cn1c(=O)c2c(ncn2CC(O)CO)n(C)c1=O` (configuration not stated): the cytotoxicity call is “inactive”.

`C=CCC[C@@H](Cc1ccc(F)cc1)C(=O)O[C@H](CNC(=O)[C@@H](CC=C)CC(=O)N[C@H](CO)Cc1ccccc1)c1ccccc1`: the cytotoxicity call was “inactive”.

For `CC(C)(O)c1ccccc1CCC(SCC1(CC(=O)[O-])CC1)c1cccc(C=Cc2ccc3ccc(Cl)cc3n2)c1.[Na+]` (configuration not stated), the cytotoxicity call is “inactive”.

With `C[C@@H]1CN([C@@H](C)CO)C(=O)c2cc(NC(=O)Nc3ccc(C(F)(F)F)cc3)ccc2O[C@H]1CN(C)CC1CCCCC1`, the cytotoxicity call is “active”.

As to `Cc1ccc(C(=O)Nc2ccc(S(=O)(=O)O)c3cc(S(=O)(=O)O)cc(S(=O)(=O)O)c23)cc1NC(=O)c1cccc(NC(=O)Nc2cccc(C(=O)Nc3cc(C(=O)Nc4ccc(S(=O)(=O)O)c5cc(S(=O)(=O)O)cc(S(=O)(=O)O)c45)ccc3C)c2)c1`, the cytotoxicity call is “inactive”.

`C[C@@H]1CN([C@H](C)CO)C(=O)c2cccc(NC(=O)c3nc4ccccc4s3)c2O[C@H]1CN(C)Cc1ccc(C(F)(F)F)cc1`: the cytotoxicity call was “active”.

In the case of `C[C@H](CO)N1C[C@H](C)[C@H](CN(C)Cc2ccncc2)OCCCC[C@H](C)Oc2ccc(NC(=O)Cc3ccccc3)cc2C1=O`, the cytotoxicity call is “inactive”.

As for `COc1ccccc1CN(C)C[C@@H]1OCc2ccccc2-c2c(n(C)c3ccccc23)C(=O)N([C@H](C)CO)C[C@H]1C`, the cytotoxicity call is “inactive”.

As to `COc1ccc2c(-c3ccc(Cl)cc3)c(C)oc2c1`, the cytotoxicity call was “inactive”.

As for `Cc1noc(C)c1NC(=O)N(C)C[C@H]1Oc2c(NC(=O)NC(C)C)cccc2C(=O)N([C@@H](C)CO)C[C@H]1C`, the cytotoxicity call is “inactive”.

Take `C[C@@H]1CN([C@H](C)CO)C(=O)c2cc(NC(=O)c3ccncc3)ccc2O[C@H]1CN(C)Cc1ccc(Oc2ccccc2)cc1`: the cytotoxicity call was “inactive”.

On to `Cc1ccc(S(=O)(=O)Nc2ccc3c(c2)C(=O)N([C@@H](C)CO)C[C@H](C)[C@H](CN(C)Cc2ccc(Oc4ccccc4)cc2)O3)cc1`, for which the cytotoxicity call was “inactive”.

Take `O=C(O)c1cncnc1N1CCCC1`: the cytotoxicity call was “inactive”.

`CCNC(=S)N1CCOCC1`: the cytotoxicity call was “inactive”.

With `C[C@@H]1CN([C@H](C)CO)C(=O)c2cc(NS(=O)(=O)c3ccc(F)cc3)ccc2O[C@@H](C)CCCCO[C@H]1CN(C)Cc1ccc(Cl)c(Cl)c1`, the cytotoxicity call was “inactive”.

With `O=S(=O)(c1c[nH]c2ncccc12)N1CC(S(=O)(=O)N2CCOCC2)C1`, the cytotoxicity call was “inactive”.

For `COc1ccc(NC(=O)N(C)C[C@@H]2OCCCC[C@@H](C)Oc3ccc(NC(=O)Nc4ccc(F)cc4)cc3C(=O)N([C@H](C)CO)C[C@@H]2C)cc1`, the cytotoxicity call is “inactive”.

Regarding `Cc1cc(OCc2nnc(SC3CCCC3)n2-c2cccnc2)ccc1-c1ccc(S(C)(=O)=O)cc1`, the cytotoxicity call was “active”.

Turning to `COc1ccc(-c2cccc(-c3nc(C(=O)NCC(F)(F)F)cc4c3[C@H](CCO)N([S@@](=O)C(C)(C)C)C4)c2)cc1`, the cytotoxicity call is “inactive”.

With `CO[C@H]1CN(C)C(=O)c2ccc(NS(C)(=O)=O)cc2OC[C@@H](C)N(C(=O)C2CCCCC2)C[C@H]1C`, the cytotoxicity call was “inactive”.

Consider `C[C@@H]1CN([C@H](C)CO)C(=O)c2cc(NC(=O)Cc3cn(C)c4ccccc34)ccc2O[C@@H]1CN(C)C(=O)Nc1cccc2ccccc12`, for which the cytotoxicity call is “active”.

On to `Cc1ccc(S(=O)(=O)N(C)C[C@H]2Oc3c(NC(=O)Nc4ccc(C(F)(F)F)cc4)cccc3C(=O)N([C@@H](C)CO)C[C@H]2C)cc1`, for which the cytotoxicity call was “active”.

On to `O=C(CCCCCNC(=O)OCCCCO[C@H]1C[C@@H](c2ccc(C(F)(F)F)cc2)C=C(C(=O)N2CCN(Cc3ccccc3)CC2)O1)NO`, for which the cytotoxicity call was “inactive”.

On to `Cc1noc(C)c1NC(=O)N(C)C[C@@H]1Oc2ccc(NC(=O)Cn3cnnn3)cc2CC(=O)N([C@@H](C)CO)C[C@H]1C`, for which the cytotoxicity call is “inactive”.

As to `COc1ccc(CCNC(=O)[C@@]2(Sc3ccc(C)cc3)CC(=O)N(C(C)C)[C@@H]2c2ccc(CO)cc2)cc1`, the cytotoxicity call is “inactive”.

The values are drawn from the antibiotic and cytotoxicity screens of Wong et al. (2023).
